PubChem BioAssay (NCATS)
Inconclusive results are not listed. Active and inactive are the calls of the source. Unless noted, calls follow the shape of the dose curve; as a rule, active = well fitted curve in the direction sought with a large enough effect; inconclusive = small, poorly fitted or top-dose-only effect, or another doubt; inactive = no such curve, though single readings can be large; an effect the other way counts as inactive or inconclusive.

Tests used:
[1] = target: Lysosomal acid glucosylceramidase (Homo sapiens) (UniProt P04062); test: Glucocerebrosidase-p2 (AID 348; in the data active = potency below about 10 µM; also: potency is read from the fitted curve at half-maximal effect); conditions: purified GBA, blue fluorogenic substrate, 40 min
Outline: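 Compounds titrated from 0.6 nM upwards against 0.2 nM enzyme in pH 5.9 citric acid/KH2PO4, taurocholate, tween-20; blue fluorogenic substrate 80 uM, 40 min room temperature, stopped and read Ex 365/Em 440 for AC50.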

[2] = AP1 Signaling Pathway (AID 357; active = well fitted curve in either direction with a large enough effect, not every such curve was filed as active; also: % is scaled to controls: 0 for no effect and ±100 for the full control effect); conditions: ME-180 AP-1-bla reporter, EGF-induced, beta-lactamase ratio, 5 h; at 7.69 µM (top of the series) unless noted
Outline: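 ME-180 cells with beta-lactamase reporter under AP-1 response element, stimulated with EC50 EGF; compounds tested in titration series, 5 h at 37 °C. CCF4 substrate added 2.5 h at room temperature; 460/530 nm emission ratio gave %activity and AC50.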

[3] = target: Cytochrome P450 1A2 (Homo sapiens) (UniProt P05177); test: p450-cyp1a2 (AID 410; calls by dose curve; also: potency is read from the fitted curve at half-maximal effect); conditions: recombinant CYP1A2, luciferin-ME demethylation, luminescence; series mostly up to 57 µM
Outline: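 Inhibition was calculated relative to 57 uM furafylline (full inhibition). The reaction used human CYP1A2 at 20nM with Luciferin-ME at its Km, 100uM, driven by an NADPH-regenerating system for 60 min at room temperature.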

[4] = NFAT Signaling Pathway (AID 444; active = well fitted curve in either direction with a large enough effect, not every such curve was filed as active;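 also: carbachol stimulus at about its EC50 of 1 µM final; % is scaled to controls: 0 for no effect and ±100 for the full control effect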); conditions: Jurkat NFAT-bla M1, carbachol, beta-lactamase ratio, 5 h; at 7.69 µM (top of the series) unless noted
Outline: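 Read-out: CCF4 FRET ratio (460 nm/530 nm) after 1 h RT dye loading, used for %activity and AC50 from titration series. Cells: Jurkat NFAT-β-lactamase/M1 line, treated with compound plus 1 uM carbachol for 5 h, 37 °C.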

[5] = Stat Signaling Pathway (AID 446; active = well fitted curve in either direction with a large enough effect, not every such curve was filed as active;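 also: ME-180 cervical cancer cells given 40 pM IL-6 alongside compound; SIE-controlled beta-lactamase reporter measured as 460/530 nm FRET emission ratio; % is scaled to controls: 0 for no effect and ±100 for the full control effect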); conditions: ME-180 SIE beta-lactamase reporter, IL-6 stimulated, 5 h; at 7.69 µM (top of the series) unless noted
Outline: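 ME-180 SIE-bla cells; overnight plating; cpd + IL-6 40 pM, 5 h, 37 C; LiveBLAzer 2.5 h RT; 460/530 nm emission ratio. Normalized to 300 pM IL-6 and 125 nM JAK inhibitor controls.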

[6] = target: Glucocorticoid receptor (Homo sapiens) (UniProt P04150); test: GR-GFP Redistribution (AID 450;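 active = compounds whose dose series gives a full or clear partial fitted curve of increased nuclear translocation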; also: potency is read from the fitted curve at half-maximal effect); conditions: U2OS GR-GFP nuclear translocation, laser cytometry, 2 h
[7] = target: Glucocorticoid receptor (Homo sapiens) (UniProt P04150); test: GR-EFC Redistribution (AID 451; calls by dose curve; also: potency is read from the fitted curve at half-maximal effect); conditions: CHO-K1 GR-EFC translocation, beta-gal luminescence, 2 h
Outline: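 Translocation of GR-ED fusion to nuclear EA restores b-gal, read by luminescence after 1 h room-temperature detection. Engineered CHO-K1 biosensor cells, 1,000/well, exposed 2 h at 37 C to titrations up to 46 uM final.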

[8] = target: Mitogen-activated protein kinase 10 (Mus musculus) (UniProt Q61831); test: JNK3 AlphaScreen Assay (AID 530; active = well fitted curve in either direction with a large enough effect, not every such curve was filed as active;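 also: kinase came from lysate of stimulated human HepG2 cells; signal reports phosphorylation of biotinylated GST-cJun 1-79 at Ser73 with 10 µM ATP; % is scaled to controls: 0 for no effect and ±100 for the full control effect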); conditions: JNK3 lysate, c-Jun phosphorylation; series mostly up to 57.1 µM
Outline: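 Room-temperature AlphaScreen kinase assay; pre-activated HepG2 lysate as JNK3 source, biotin-GST-cJun(1-79) substrate, 10 uM ATP, compound 15 min preincubation.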

[9] = target: 3',5'-cyclic-AMP phosphodiesterase 4B (Homo sapiens) (UniProt Q07343); test: qHTS Assay for Inhibitors of PDE-IV (AID 607; active = well fitted activation curve with a large enough effect in the main read-out, with a control signal flat, not every such curve was filed as active; also: % of control where 0% means no effect); conditions: HEK293 ACTOne CNG channel cells, membrane potential fluorescence; series mostly up to 22.9 µM
Outline: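 ACTOne HEK293 cells carry a modified cAMP-gated CNG channel and express endogenous PDE4; plated 1000 cells/well, compounds up to 22.9 uM final. Membrane-potential dye fluorescence (ex 535/em 590) was read; parental cells received 10 uM forskolin + 100 uM RO 20-1724.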

[10] = target: Cytochrome P450 3A4 (Homo sapiens) (UniProt P08684); test: qHTS Assay for Inhibitors and Substrates of Cytochrome P450 3A4 (AID 884); conditions: recombinant CYP3A4, Luciferin-PPXE luminescence; series mostly up to 57.1 µM; also: potency is read from the fitted curve at half-maximal effect; nearly all actives have a fitted effect of over 50% in size
Outline: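 20 nM human CYP3A4 with 25 uM Luciferin-PPXE (at KM) in 200 mM KPO4, preincubated 10 min with compound; NADPH regeneration started a 60 min RT reaction. Luciferin detected by luminescence, normalized to 57 uM ketoconazole as full inhibition.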

[11] = target: Cytochrome P450 3A4 (Homo sapiens) (UniProt P08684); test: qHTS Assay for Activators of Cytochrome P450 3A4 (AID 885); conditions: recombinant CYP3A4, Luciferin-PPXE luminescence, 60 min; series mostly up to 57.1 µM; also: nearly all actives have a fitted effect of over 65% in size
Outline: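 20nM CYP3A4 + 25uM Luciferin-PPXE (=KM), 200mM KPO4; cpd 10 min RT; NADPH regen, 60 min RT; stop w/ detection buffer, 20 min; luminescence. Normalized to 57 uM ketoconazole.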

[12] = qHTS Assay for Lipid Storage Modulators (AID 1519; calls by dose curve); conditions: Drosophila S3 cells, BODIPY lipid droplet/cell ratio, laser cytometry, cells loaded with oleic acid; for activity change, negative = inhibition: at 57.5 µM (top of the series)
Outline: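 Cells seeded at 5,000 per well were treated with compounds over a concentration series and loaded with oleic acid (400 uM, as added). Lipid droplet fluorescence (488 nm excitation, 500-530 nm channel) was read by laser-scanning cytometry and normalized to 20 uM Triacsin C.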

[13] = target: Ubiquitin carboxyl-terminal hydrolase 1 (Homo sapiens) (UniProt O94782); test: Inhibitors of USP1/UAF1: Pilot qHTS (AID 504865); conditions: purified USP1/UAF1, Ub-rhodamine cleavage fluorescence; series mostly up to 54.9 µM;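 also: rhodamine fluorescence freed from ubiquitin-rhodamine substrate followed over time; top concentration of the series differs between compounds; % is scaled to controls: 0 for no effect and ±100 for the full control effect; nearly all actives have a fitted effect of over 35% in size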
Outline: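 USP1/UAF1 complex (1nM) preincubated with compound 15 min at room temperature, then Ub-Rho substrate (150nM final) added. Fluorescence read kinetically at 480/540 nm, 6 reads every 60 seconds. Buffer: 50mM HEPES pH 7.8, 0.5mM EDTA, 0.1 mg/ml BSA, 1mM TCEP, 0.01% Tween-20.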

[14] = Primary qHTS for small molecule stabilizers of the endoplasmic reticulum resident proteome: Secreted ER Calcium Modulated Protein (SERCaMP) assay (AID 1508630); conditions: SH-SY5Y GLuc-SERCaMP (Gaussia luciferase released on ER calcium loss) secretion, thapsigargin, luminescence; series mostly up to 38.4 µM; also: % is scaled to controls: 0 for no effect and ±100 for the full control effect
Outline: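 GLuc-SERCaMP-expressing SH-SY5Y cells, pretreated 16 h with compound, are challenged with thapsigargin to empty ER calcium stores; after 4 h, coelenterazine is added directly to the medium and luminescence is imaged.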

[15] = target: Dual specificity protein kinase CLK4 (Homo sapiens) (UniProt Q9HAZ1); test: qHTS Assay for Inhibitors of CDC-like Kinase 4 (ADP-FP Assay) (AID 1795); conditions: Transcreener ADP fluorescence polarization; series mostly up to 50 µM; also: % is scaled to controls: 0 for no effect and ±100 for the full control effect; nearly all actives have a fitted effect of over 60% in size
Outline: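 Recombinant human Clk4 (6.25 nM) phosphorylated RS repeat peptide (100 uM) with 1 uM ATP in Tris pH 7.5/MgCl2/EGTA/DTT/Triton buffer for one hour. ADP was quantified by Transcreener competitive fluorescence polarization against an ADP calibration curve.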

[16] = target: Dual specificity protein kinase CLK4 (Homo sapiens) (UniProt Q9HAZ1); test: qHTS Assay for Inhibitors of CDC-like Kinase 4 (Kinase-Glo Assay) (AID 1770); conditions: recombinant Clk4, Kinase-Glo ATP depletion luminescence; series mostly up to 66.7 µM; also: % is scaled to controls: 0 for no effect and ±100 for the full control effect; nearly all actives have a fitted effect of over 65% in size
Outline: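 Recombinant human Clk4 (25 nM) phosphorylated RS repeat peptide (100 uM) with 1 uM ATP in Tris pH 7.5/MgCl2/EGTA/DTT/Triton buffer for 4.5 h at room temperature. Residual ATP was quantified by Kinase-Glo luciferase luminescence.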

[17] = measured here: cell count channel max response
[18] = measured here: lipid channel max response

Sequence of Lysosomal acid glucosylceramidase (Homo sapiens) (P04062 whole entry, looked up): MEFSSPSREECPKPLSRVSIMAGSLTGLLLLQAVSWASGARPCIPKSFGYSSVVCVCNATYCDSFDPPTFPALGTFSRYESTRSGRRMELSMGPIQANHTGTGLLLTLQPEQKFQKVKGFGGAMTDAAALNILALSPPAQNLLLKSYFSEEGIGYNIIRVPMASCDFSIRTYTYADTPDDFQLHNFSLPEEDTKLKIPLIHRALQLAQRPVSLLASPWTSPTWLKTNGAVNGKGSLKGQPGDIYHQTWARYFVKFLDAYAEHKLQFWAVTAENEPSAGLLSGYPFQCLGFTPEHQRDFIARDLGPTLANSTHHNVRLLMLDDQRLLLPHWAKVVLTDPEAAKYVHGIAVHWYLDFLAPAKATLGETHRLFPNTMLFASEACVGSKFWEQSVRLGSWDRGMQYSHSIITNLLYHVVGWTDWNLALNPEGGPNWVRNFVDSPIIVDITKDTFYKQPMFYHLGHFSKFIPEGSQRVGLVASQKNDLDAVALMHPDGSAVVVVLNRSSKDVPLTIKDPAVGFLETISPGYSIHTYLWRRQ
Sequence of Cytochrome P450 3A4 (Homo sapiens) (P08684 whole entry, looked up): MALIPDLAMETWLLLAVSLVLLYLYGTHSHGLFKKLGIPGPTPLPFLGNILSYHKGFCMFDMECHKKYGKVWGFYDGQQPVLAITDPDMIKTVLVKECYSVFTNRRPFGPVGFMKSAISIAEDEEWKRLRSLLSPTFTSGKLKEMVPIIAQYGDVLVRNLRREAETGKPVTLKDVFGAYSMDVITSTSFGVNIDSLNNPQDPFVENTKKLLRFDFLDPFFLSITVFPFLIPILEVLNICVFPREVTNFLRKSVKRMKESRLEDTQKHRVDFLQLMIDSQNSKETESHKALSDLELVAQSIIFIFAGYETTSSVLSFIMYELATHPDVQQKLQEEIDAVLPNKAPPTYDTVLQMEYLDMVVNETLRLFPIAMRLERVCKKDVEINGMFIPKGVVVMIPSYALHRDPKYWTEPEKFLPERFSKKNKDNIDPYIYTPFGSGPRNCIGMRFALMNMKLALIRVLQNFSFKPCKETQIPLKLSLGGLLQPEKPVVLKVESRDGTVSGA
Sequence of 3',5'-cyclic-AMP phosphodiesterase 4B (Homo sapiens) (Q07343 whole entry, looked up): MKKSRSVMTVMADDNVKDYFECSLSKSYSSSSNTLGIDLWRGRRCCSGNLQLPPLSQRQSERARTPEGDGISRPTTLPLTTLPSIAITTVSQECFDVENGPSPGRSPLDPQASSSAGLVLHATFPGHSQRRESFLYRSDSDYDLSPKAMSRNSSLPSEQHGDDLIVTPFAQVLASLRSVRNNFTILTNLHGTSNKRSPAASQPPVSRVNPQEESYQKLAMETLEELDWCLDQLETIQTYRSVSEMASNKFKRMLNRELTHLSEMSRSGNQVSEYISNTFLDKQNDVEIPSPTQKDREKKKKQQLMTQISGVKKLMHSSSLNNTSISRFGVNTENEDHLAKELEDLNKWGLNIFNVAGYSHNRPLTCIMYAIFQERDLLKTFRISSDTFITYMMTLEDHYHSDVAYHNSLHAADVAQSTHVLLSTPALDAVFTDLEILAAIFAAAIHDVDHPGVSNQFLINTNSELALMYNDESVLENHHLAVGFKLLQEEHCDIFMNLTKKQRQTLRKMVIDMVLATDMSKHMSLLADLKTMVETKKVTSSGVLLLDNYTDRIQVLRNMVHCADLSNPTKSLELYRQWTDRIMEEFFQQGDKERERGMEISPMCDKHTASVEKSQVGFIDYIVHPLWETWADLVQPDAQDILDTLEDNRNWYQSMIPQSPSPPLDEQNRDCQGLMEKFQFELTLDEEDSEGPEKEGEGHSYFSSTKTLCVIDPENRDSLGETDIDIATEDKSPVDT
Sequence of Ubiquitin carboxyl-terminal hydrolase 1 (Homo sapiens) (O94782 whole entry, looked up): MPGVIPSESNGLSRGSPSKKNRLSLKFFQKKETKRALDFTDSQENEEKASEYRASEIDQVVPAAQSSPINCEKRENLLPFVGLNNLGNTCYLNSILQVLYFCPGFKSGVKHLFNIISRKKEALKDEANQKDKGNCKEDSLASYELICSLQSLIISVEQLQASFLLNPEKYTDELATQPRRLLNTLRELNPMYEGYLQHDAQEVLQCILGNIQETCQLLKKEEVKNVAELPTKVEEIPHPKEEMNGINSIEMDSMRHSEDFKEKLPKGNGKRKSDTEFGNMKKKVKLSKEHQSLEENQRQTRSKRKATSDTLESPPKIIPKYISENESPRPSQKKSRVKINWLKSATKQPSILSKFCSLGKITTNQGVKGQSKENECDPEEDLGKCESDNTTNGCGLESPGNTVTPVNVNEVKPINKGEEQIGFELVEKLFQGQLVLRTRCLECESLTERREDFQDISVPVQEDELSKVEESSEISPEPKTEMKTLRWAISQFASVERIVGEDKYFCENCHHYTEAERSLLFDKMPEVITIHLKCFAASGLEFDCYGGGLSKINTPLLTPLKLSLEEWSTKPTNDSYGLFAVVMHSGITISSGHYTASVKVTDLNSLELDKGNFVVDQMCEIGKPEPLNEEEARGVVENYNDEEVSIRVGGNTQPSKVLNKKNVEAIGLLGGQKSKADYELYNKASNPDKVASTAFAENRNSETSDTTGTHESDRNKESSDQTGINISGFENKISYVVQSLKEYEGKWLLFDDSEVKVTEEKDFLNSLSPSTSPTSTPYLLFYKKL
Sequence of Dual specificity protein kinase CLK4 (Homo sapiens) (Q9HAZ1 whole entry, looked up): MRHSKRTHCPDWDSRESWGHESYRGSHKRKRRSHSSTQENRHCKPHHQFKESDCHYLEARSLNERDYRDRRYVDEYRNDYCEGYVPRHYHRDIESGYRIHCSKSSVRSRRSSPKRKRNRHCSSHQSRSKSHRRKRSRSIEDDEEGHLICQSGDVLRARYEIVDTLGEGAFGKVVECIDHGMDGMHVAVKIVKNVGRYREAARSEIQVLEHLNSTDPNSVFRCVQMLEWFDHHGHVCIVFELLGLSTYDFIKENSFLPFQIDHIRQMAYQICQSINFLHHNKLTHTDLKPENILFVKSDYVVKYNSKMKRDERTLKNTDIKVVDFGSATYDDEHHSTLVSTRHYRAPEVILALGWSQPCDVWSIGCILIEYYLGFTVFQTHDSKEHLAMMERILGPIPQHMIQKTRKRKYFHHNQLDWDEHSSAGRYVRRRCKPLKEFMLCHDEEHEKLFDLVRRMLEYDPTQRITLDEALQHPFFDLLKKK
Sequence of Glucocorticoid receptor (Homo sapiens) (P04150 whole entry, looked up, the tested form may be a part): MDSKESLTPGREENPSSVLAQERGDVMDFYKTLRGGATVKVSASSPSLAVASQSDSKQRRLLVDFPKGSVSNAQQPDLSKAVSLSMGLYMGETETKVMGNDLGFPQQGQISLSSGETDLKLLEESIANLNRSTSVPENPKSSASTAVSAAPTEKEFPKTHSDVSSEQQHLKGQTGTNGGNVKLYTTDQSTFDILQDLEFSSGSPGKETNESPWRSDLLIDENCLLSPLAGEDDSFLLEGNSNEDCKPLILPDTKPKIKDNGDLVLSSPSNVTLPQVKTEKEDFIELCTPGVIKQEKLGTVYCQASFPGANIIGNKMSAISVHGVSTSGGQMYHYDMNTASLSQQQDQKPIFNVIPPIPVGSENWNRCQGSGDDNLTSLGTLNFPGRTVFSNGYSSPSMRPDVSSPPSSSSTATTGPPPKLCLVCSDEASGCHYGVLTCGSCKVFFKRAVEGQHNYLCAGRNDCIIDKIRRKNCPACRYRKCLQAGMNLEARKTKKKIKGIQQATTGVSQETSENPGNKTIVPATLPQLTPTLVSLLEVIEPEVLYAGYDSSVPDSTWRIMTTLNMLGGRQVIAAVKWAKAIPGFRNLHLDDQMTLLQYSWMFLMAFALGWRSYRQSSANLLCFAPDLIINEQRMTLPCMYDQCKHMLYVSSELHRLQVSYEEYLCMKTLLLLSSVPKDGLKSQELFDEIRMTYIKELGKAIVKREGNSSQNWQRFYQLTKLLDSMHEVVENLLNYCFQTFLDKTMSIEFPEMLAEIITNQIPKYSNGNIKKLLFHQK
Sequence of Cytochrome P450 1A2 (Homo sapiens) (P05177 whole entry, looked up): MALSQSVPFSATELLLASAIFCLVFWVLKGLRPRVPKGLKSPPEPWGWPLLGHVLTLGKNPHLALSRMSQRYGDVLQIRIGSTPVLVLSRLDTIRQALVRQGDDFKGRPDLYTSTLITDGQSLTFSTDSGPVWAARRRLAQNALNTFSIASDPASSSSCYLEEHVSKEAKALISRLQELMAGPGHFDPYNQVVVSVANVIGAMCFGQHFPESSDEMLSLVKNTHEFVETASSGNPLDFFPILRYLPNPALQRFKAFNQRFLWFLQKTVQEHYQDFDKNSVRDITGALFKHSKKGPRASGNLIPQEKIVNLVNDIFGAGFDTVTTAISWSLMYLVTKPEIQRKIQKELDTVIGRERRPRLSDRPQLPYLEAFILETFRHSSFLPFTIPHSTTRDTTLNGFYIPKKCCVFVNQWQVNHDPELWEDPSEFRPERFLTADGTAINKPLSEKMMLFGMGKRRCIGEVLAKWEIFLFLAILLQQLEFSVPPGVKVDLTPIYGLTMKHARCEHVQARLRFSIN

## Fc1ccc(Nc2ccnc(-c3ccoc3)n2)cc1
[1]
  Potency: > 11.4 µM (inactive)
[2]
  activity change, negative = inhibition: -6.54% (inactive)
[3]
  Potency: 1 µM (active)
[4]
  activity change, negative = inhibition: 6.01% (inactive)
[5]
  activity, negative = inhibition: 8.8% (inactive)
[6]
  Potency: > 46 µM (inactive)
[7]
  Potency: > 46 µM (inactive)
[8]
  outcome: inactive
[9]
  Potency: inactive
[10]
  Potency: 7.94 µM (active)
[11]
  Potency: inactive
[12]
  activity change, negative = inhibition: 8.99% (inactive)
[12]; [17]
  max response: 9.29%
[12]; [18]
  max response: 17.6%
[13]
  Potency: inactive
[14]
  Potency: inactive

## COc1ccc(CNc2cc(-c3ccoc3)ncn2)c(OC)c1
[1]
  Potency: > 11.4 µM (inactive)
[2]
  activity change, negative = inhibition: -15.9% (inactive)
[3]
  Potency: 15.8 µM (active)
[4]
  activity change, negative = inhibition: 0.143% (inactive)
[5]
  activity, negative = inhibition: 19.9% (inactive)
[6]
  Potency: > 46 µM (inactive)
[7]
  Potency: > 46 µM (inactive)
[8]
  outcome: inactive
[9]
  Potency: inactive
[11]
  Potency: inactive
[12]
  activity change, negative = inhibition: 8.38% (inactive)
[12]; [17]
  max response: 31.5%
[12]; [18]
  max response: 38.7%
[15]
  Potency: inactive
[13]
  Potency: inactive
[14]
  Potency: inactive

## CCNc1ncc2nc(-c3cc(F)cc(F)c3)c(=O)n(C[C@H]3CCCO3)c2n1
[1]
  Potency: > 11.4 µM (inactive)
[2]
  activity change, negative = inhibition: 7.28% (inactive)
[3]
  Potency: 3.16 µM (active)
[4]
  activity change, negative = inhibition: 8.04% (inactive)
[5]
  activity, negative = inhibition: -1.58% (inactive)
[6]
  Potency: > 9.22 µM (inactive)
[7]
  Potency: > 46 µM (inactive)
[8]
  outcome: inactive
[9]
  Potency: inactive
[11]
  Potency: inactive
[12]
  activity change, negative = inhibition: 6.72% (inactive)
[12]; [17]
  max response: 13.4%
[12]; [18]
  max response: 19%
[15]
  Potency: inactive
[13]
  Potency: inactive
[14]
  Potency: inactive

## CS(=O)(=O)Nc1cccc(-c2cncnc2Nc2ccc(F)cc2)c1
[2]
  activity change, negative = inhibition: -19.4% (inactive)
[3]
  Potency: 5.01 µM (active)
[4]
  activity change, negative = inhibition: 26% (inactive)
[5]
  activity, negative = inhibition: 13.7% (inactive)
[7]
  Potency: > 46 µM (inactive)
[8]
  outcome: inactive
[9]
  Potency: inactive
[10]
  Potency: 0.316 µM (active)
[11]
  Potency: inactive
[12]
  activity change, negative = inhibition: 8.07% (inactive)
[12]; [17]
  max response: 21.9%
[12]; [18]
  max response: 26.3%
[15]
  Potency: inactive
[13]
  Potency: inactive
[14]
  Potency: inactive

## Cc1ccccc1-c1nccc(NCCN2CCOCC2)n1
[1]
  Potency: > 11.4 µM (inactive)
[2]
  activity change, negative = inhibition: 20.7% (inactive)
[3]
  Potency: 5.01 µM (active)
[4]
  activity change, negative = inhibition: -13.9% (inactive)
[5]
  activity, negative = inhibition: -1.96% (inactive)
[6]
  Potency: > 46 µM (inactive)
[7]
  Potency: > 46 µM (inactive)
[8]
  outcome: inactive
[9]
  Potency: inactive
[11]
  Potency: inactive
[12]
  activity change, negative = inhibition: 3.61% (inactive)
[12]; [17]
  max response: 17.5%
[12]; [18]
  max response: 21.4%
[16]
  Potency: inactive
[15]
  Potency: inactive
[13]
  Potency: inactive
[14]
  Potency: inactive

## CCNc1ncc2nc(C)c(=O)n(C)c2n1
[1]
  Potency: > 11.4 µM (inactive)
[2]
  activity change, negative = inhibition: -6.84% (inactive)
[3]
  Potency: 5.01 µM (active)
[4]
  activity change, negative = inhibition: 2.38% (inactive)
[5]
  activity, negative = inhibition: -8.23% (inactive)
[6]
  Potency: > 9.22 µM (inactive)
[7]
  Potency: > 46 µM (inactive)
[8]
  outcome: inactive
[12]
  activity change, negative = inhibition: 2.6% (inactive)
[12]; [17]
  max response: 22.7%
[12]; [18]
  max response: 26.7%
[15]
  Potency: inactive
[13]
  Potency: inactive
[14]
  Potency: inactive
